How the values were obtained:
Assay in all cases: log2 ratio of Biotin-Ahx-Ub-VS probe labelling (fragment/DMSO); higher = less target engagement (more negative = stronger competition), active = hit call of the paper (q ≤ 0.05, log2 ratio ≤ -1)
Details in all cases: compound concentration: 200 uM; treatment time: 3 h
[1] = molecular target: T1, USP19 (UniProt O94966)
T1 sequence (whole entry): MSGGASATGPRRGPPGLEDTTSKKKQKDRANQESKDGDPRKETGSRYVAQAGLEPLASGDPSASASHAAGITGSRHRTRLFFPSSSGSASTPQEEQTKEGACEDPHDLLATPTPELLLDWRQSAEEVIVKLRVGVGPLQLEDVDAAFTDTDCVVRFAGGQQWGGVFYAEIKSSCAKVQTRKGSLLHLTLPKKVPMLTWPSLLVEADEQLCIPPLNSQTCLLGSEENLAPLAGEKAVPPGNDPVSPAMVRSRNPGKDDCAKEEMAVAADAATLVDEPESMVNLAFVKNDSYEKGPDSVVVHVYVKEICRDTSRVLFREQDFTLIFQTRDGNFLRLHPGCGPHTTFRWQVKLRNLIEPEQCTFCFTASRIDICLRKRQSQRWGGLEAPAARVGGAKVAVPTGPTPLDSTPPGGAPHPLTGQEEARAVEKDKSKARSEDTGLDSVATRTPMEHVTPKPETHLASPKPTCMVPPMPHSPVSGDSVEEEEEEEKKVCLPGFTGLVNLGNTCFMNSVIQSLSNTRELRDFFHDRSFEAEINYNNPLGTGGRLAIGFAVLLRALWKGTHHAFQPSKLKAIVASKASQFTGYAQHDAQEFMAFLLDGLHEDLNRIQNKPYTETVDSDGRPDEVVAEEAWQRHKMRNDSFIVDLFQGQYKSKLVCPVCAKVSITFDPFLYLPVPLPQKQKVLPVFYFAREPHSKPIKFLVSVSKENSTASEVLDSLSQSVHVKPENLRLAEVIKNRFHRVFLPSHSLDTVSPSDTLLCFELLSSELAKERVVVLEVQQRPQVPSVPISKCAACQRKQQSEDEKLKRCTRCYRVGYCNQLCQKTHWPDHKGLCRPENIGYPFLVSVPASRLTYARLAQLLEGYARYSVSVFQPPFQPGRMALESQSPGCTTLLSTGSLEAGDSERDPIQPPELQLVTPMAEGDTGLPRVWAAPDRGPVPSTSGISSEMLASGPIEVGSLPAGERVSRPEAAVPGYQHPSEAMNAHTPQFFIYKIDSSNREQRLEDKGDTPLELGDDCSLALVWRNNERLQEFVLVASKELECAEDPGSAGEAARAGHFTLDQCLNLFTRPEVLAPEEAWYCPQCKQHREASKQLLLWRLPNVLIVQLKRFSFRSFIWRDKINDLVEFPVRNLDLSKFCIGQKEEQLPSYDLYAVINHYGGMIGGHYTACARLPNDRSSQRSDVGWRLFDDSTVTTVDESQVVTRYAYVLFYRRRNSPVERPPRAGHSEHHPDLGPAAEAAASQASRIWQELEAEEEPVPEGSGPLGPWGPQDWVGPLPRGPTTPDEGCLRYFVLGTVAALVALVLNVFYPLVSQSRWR
Procedure, shortened: (§1)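 Fragment (200 µM) or vehicle was incubated for 3 h with triplicate HEK293T lysate samples of 495 µg, which were then treated with Biotin-Ahx-Ub-VS at 0.5 µM final for 1 h. Labelled DUBs were enriched on NeutrAvidin, digested with LysC and trypsin, and analysed by diaPASEF LC-MS/MS. Values are average log2 fragment/vehicle ratios from an unpaired t-test on global-median-normalised Spectronaut label-free quantities, using proteins with ≥2 unique peptides.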

[2] = molecular target: T2, USP22 (UniProt Q9UPT9)
T2 sequence (whole entry): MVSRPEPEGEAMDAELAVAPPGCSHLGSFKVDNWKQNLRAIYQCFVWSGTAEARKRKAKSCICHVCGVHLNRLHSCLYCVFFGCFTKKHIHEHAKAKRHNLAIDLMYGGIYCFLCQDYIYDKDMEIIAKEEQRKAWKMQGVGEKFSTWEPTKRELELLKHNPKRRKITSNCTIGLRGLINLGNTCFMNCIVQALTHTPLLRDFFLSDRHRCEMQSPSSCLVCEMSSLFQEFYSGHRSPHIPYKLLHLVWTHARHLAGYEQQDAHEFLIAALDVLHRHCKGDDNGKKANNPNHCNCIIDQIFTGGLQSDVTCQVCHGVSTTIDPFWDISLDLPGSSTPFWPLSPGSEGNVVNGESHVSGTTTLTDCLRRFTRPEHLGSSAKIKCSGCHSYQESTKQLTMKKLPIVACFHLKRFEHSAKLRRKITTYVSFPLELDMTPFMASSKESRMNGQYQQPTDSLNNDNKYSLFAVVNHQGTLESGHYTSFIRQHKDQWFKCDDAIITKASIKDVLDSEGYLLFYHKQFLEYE
Procedure, shortened: as §1

[3] = molecular target: USP24 (UniProt Q9UPU5)
Chain of USP24 (Q9UPU5 whole entry): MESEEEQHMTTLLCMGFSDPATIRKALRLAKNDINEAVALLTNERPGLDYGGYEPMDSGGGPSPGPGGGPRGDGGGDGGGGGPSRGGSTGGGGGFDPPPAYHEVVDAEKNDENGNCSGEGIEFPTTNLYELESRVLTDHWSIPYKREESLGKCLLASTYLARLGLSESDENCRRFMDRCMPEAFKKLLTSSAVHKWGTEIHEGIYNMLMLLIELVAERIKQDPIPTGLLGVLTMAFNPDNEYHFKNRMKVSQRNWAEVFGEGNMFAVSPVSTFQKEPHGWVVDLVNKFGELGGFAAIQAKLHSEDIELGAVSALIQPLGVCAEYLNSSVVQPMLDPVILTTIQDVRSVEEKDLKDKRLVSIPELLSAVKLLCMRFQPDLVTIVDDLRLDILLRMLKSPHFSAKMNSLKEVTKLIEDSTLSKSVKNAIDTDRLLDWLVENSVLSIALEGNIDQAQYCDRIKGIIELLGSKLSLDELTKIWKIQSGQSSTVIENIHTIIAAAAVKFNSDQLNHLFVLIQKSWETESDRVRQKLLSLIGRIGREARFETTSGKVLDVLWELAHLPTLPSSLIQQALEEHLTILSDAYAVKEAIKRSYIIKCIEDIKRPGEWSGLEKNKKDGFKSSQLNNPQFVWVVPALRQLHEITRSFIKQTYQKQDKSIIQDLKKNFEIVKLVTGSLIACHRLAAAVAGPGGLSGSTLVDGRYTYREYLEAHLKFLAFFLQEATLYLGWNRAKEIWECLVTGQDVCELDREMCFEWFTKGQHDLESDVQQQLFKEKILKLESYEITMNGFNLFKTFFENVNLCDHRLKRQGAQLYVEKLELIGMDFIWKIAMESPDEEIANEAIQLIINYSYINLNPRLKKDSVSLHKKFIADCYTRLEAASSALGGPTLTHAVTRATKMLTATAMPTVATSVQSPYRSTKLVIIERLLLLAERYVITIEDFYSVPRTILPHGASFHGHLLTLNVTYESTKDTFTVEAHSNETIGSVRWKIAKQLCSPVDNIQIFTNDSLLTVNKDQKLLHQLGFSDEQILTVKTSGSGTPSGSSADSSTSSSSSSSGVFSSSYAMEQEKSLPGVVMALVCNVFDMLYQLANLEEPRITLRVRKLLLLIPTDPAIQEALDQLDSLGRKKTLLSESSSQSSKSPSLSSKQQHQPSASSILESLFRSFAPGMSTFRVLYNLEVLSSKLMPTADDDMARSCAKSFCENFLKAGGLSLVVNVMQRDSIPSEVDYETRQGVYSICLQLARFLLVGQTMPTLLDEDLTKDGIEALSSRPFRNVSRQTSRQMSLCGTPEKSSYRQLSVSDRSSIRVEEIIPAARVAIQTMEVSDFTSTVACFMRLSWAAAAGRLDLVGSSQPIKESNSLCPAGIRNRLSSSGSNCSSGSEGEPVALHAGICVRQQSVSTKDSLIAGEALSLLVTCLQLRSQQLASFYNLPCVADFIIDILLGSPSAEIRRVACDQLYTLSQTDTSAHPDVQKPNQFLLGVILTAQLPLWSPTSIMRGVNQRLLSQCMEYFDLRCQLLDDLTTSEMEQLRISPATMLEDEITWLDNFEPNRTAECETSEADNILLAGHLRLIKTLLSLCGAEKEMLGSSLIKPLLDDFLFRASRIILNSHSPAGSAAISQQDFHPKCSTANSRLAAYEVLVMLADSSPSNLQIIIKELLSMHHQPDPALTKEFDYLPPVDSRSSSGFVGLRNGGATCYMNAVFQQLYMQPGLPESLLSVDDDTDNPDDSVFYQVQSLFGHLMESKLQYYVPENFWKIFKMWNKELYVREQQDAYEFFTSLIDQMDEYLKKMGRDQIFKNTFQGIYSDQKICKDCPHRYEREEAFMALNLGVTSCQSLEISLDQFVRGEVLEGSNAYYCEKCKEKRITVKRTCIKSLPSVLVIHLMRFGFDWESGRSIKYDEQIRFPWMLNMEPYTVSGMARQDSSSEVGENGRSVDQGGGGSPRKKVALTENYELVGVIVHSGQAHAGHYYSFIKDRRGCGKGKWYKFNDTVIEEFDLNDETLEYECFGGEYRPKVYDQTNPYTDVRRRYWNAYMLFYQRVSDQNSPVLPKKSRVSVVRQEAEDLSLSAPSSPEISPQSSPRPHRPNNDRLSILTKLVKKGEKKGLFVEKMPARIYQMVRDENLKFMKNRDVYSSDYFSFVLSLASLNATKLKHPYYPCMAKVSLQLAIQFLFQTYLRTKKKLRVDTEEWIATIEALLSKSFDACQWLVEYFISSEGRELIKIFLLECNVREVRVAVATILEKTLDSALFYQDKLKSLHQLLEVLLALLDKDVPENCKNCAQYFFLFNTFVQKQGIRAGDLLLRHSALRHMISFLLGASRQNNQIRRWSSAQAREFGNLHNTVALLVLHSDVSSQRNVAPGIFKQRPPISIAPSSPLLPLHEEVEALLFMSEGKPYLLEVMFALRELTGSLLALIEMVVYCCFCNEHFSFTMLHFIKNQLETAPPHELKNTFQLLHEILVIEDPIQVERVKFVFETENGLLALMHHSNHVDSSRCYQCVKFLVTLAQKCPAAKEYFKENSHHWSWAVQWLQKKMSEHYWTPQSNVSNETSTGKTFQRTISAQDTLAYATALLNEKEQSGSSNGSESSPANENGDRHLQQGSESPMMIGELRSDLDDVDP
Procedure, shortened: as §1

[4] = molecular target: T3, USP25 (UniProt Q9UHP3)
T3 sequence (whole entry): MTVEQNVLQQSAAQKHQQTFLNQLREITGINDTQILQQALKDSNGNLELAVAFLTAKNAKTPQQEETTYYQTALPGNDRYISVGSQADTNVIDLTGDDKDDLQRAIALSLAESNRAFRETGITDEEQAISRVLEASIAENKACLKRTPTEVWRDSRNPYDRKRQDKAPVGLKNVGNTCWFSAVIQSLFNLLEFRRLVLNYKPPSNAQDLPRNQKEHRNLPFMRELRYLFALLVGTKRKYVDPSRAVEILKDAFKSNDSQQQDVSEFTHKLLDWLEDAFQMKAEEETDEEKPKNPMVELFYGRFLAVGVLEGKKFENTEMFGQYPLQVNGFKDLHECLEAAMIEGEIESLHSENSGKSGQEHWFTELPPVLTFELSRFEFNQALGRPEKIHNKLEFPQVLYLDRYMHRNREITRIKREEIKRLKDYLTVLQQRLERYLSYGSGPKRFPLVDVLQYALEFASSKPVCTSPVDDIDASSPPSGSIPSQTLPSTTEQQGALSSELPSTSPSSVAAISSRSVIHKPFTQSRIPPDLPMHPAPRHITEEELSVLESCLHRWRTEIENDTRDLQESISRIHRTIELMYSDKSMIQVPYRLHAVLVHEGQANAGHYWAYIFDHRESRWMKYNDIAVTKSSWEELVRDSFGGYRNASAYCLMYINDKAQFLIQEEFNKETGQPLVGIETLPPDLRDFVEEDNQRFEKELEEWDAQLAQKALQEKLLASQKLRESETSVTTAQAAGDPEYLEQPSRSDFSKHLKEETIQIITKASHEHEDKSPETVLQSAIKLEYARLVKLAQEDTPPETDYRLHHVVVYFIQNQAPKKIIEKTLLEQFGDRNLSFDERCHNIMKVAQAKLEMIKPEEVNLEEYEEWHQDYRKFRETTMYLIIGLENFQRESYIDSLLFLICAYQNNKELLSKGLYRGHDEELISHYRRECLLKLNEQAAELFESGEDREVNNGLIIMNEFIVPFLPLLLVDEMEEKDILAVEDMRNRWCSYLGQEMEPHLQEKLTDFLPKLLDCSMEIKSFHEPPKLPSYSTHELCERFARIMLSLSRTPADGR
Procedure, shortened: as §1

[5] = molecular target: T4, USP28 (UniProt Q96RU2)
T4 sequence (whole entry): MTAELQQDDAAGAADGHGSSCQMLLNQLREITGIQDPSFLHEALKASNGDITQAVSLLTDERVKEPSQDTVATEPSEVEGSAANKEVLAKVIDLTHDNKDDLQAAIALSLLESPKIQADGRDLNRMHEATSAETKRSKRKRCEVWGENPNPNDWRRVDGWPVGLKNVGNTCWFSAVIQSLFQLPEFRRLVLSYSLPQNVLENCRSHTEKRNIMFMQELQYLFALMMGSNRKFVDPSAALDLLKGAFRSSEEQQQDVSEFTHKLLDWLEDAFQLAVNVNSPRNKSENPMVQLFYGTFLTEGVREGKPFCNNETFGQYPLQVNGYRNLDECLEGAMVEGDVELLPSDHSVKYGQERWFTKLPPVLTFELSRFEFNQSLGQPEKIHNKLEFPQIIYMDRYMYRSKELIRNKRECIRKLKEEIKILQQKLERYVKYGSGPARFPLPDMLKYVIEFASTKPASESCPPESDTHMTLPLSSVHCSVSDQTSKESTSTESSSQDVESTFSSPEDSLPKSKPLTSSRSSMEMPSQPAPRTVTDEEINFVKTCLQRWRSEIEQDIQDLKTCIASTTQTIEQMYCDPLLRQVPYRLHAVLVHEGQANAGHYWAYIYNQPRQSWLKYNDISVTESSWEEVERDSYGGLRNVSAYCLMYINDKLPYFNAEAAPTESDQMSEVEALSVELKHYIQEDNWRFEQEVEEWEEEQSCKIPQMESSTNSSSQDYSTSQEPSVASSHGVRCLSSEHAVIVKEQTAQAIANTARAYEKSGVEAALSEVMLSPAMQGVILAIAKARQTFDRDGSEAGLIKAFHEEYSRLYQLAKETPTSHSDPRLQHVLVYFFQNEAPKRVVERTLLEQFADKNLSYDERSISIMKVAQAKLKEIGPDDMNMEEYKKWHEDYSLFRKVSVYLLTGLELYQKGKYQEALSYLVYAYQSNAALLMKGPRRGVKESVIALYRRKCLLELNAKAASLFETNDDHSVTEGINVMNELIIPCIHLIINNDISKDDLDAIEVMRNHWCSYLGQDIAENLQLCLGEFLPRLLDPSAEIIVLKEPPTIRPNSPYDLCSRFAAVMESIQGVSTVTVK
Procedure, shortened: as §1

Measured: log2 ratio of Biotin-Ahx-Ub-VS probe labelling

CC(NC(=O)CCl)c1ccc2[nH]ncc2c1 (stereo not given)
inactive: [1] -0.529 | [2] 0.0735 | [3] -0.886 | [4] -0.509 | [5] -0.901
